Screening results from PubChem.
Hits are enriched below; roughly 3.7% of the tested compounds scored in any of these assays.
Smad3 inh: Smad3/FoxH1 peptide binding inhibitors, primary screen, biochemical, TR-FRET | inhibition, % at 25 µM | TR-FRET Smad3/Dy647-FoxH1 peptide binding, europium anti-His | Mothers against decapentaplegic homolog 3 (Homo sapiens), P84022 | actives 0.29% (n = 88,000);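 active = compounds that reduce the energy-transfer binding signal between the protein and its labelled peptide by more than half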
ERa coact inh: ERα–SRC-1 coactivator interaction inhibitors, primary screen, biochemical, TR-FRET, ERα LBD, estradiol-bound; Estrogen receptor (Homo sapiens), P03372; TR-FRET ER-alpha LBD / SRC-1 peptide; inhibition, % at 25.6 µM; actives 1.7% (n = 86,000); AID 629, 2007; in the data active = inhibition above about 50%
ERa coact pot: enhancers of ERα–SRC-1 coactivator binding, primary screen, biochemical, TR-FRET, ERα LBD, low estradiol; Estrogen receptor (Homo sapiens), P03372; TR-FRET ERalpha-LBD/SRC-Cy5 coactivator binding, 2 h; 100 = basal binding, no effect; coactivator binding (% of control), % at 25.6 µM; actives 1.3% (n = 86,000); AID 639, 2007; in the data active = activity above about 200%;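 note: binding measured in presence of low estradiol as agonist stimulus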
ERb SRC1 inh: inhibitors of ERβ-SRC1 coactivator interaction, primary screen, biochemical, TR-FRET, ERβ LBD, SRC-1 peptide; actives 1.3% (n = 86,000); AID 633, 2007; TR-FRET ER-beta LBD / SRC1-Cy5 peptide binding; receptor agonist-loaded with 1 µM estradiol; inhibition, % at 25.6 µM;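 active = compounds whose percent inhibition of the receptor-coactivator binding signal exceeds about 50% in the single-dose screen, limit read from the data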
Target sequence (Q92731 whole entry, looked up, the tested form may be a part): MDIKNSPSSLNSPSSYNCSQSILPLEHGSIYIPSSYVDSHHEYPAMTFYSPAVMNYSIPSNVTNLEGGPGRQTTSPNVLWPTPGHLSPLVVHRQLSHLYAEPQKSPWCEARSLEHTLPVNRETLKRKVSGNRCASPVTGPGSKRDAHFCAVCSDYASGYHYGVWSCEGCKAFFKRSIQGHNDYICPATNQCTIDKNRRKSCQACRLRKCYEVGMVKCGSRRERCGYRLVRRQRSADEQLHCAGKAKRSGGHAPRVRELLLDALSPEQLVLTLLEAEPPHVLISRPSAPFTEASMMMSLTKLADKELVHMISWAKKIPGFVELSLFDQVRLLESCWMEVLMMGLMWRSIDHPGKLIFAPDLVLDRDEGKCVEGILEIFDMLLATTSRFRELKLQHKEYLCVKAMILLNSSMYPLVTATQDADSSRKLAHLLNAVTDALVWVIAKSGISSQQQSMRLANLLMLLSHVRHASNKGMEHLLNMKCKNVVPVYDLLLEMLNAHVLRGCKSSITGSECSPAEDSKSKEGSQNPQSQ
Large screens that a line does not name were inactive; [ ] = remark or other dose.

O=C(O)[C@@H]1[C@H](C(=O)NCc2ccccn2)[C@@H]2C=C[C@H]1O2	none (no result: ERa coact inh, ERa coact pot, ERb SRC1 inh)
CCCCCCSc1nc(O)c(C2OC(=O)c3c2ccc(OC)c3OC)c(=O)n1-c1ccccc1 (stereo unspecified)	none
O=c1[nH]c2cc3c(cc2cc1CN(Cc1ccccc1)Cc1nnnn1Cc1ccco1)OCCO3	ERa coact pot 216
C=CCNc1nc(N2CCOCC2)nc(N2CCOCC2)n1	none
CCOC(=O)c1[nH]c(C)c(/C(O)=C2\C(=O)C(=O)N(CCN(C)C)C2c2ccncc2)c1C (stereo unspecified)	none
COc1cccc(-n2nnc3c(=O)n(Cc4ccc(F)cc4)cnc32)c1	none
CN(c1ccccc1C(=O)O)S(=O)(=O)c1ccc2c3c(cccc13)C(=O)N2	ERa coact inh 56.5, ERb SRC1 inh 62.2
c1ccc2c[n+](Cc3ccnc4ccccc34)ccc2c1	Smad3 inh 101 (no result: ERa coact inh, ERa coact pot, ERb SRC1 inh)
Cc1nn(-c2ccccc2)c2sc(C(=O)c3c(N)n(C)c(=O)n(C)c3=O)cc12	ERa coact pot 550
CC(C)OC(=O)c1ccc(NC(=O)c2ccco2)cc1	none
CCOC(=O)c1cc2c(=O)n3cccc(C)c3nc2n(Cc2ccco2)c1=NC(=O)c1cccnc1	ERa coact inh 55.2[fluorescence artefact?], ERb SRC1 inh 58.2[fluorescence artefact?]
CC(=O)Nc1ccccc1C=C1c2ccccc2-c2ccccc21	none (no result: ERa coact inh, ERa coact pot, ERb SRC1 inh)
CC(C)C(=O)Nc1ccc(C(=O)NC2CCSC2=O)cc1 (stereo unspecified)	ERa coact pot 204.2
COc1ccc(N=C2C(=O)Nc3c(C)cccc32)cc1	none
Cc1ccc2nc(/C(C#N)=C\c3ccc(N4CCCCC4)c([N+](=O)[O-])c3)[nH]c2c1	ERa coact inh 82
CC1=CC(=C2C(=O)c3ccccc3C2=O)C=C(C)O1	ERa coact pot 884[fluorescence artefact?]
COc1ccc(OC)c(S(=O)(=O)N2CCCc3ccccc32)c1	none
OC[C@@H]1CCC[C@H](n2cnc3c(=S)nc[nH]c32)O1	Smad3 inh 54.8 (no result: ERa coact inh, ERa coact pot, ERb SRC1 inh)
CC1=C/C(=N\O)[C@H]([C@@H]2C=C(C)CC(C)(C)[C@H]2O)C(C)(C)C1	none (no result: ERa coact inh, ERa coact pot, ERb SRC1 inh)
Cc1cc(C(=O)CSc2nc3ccccc3n2CCC#N)c(C)n1Cc1cccs1	ERa coact pot 273
Cc1ccc(C(=O)Nc2sc3c(c2C(=O)NCc2ccco2)CCCC3)cc1	none
COCCCN1C(=O)C(=O)/C(=C(/O)c2ccc3c(c2)OCCO3)C1c1ccc(C(=O)OC)cc1 (stereo unspecified)	ERa coact inh 77[fluorescence artefact?], ERb SRC1 inh 80[fluorescence artefact?]
COc1cccc(CN(C)C(=O)c2ccc3nccnc3c2)c1	none
Cc1cc(Cl)c(S(=O)(=O)Nc2ccc3c(c2)OCO3)cc1OCC(N)=O	ERa coact inh 50, ERb SRC1 inh 51
NC(=[SH+])[N-]/N=C/c1ccccn1.O=S(=O)(O)O.[Fe]	none (no result: ERa coact inh, ERa coact pot, ERb SRC1 inh)
Cc1ccc(N2C(=O)c3ccc(C(=O)O)cc3C2=O)cc1C	none
Cc1ccc(-c2nn(CC(=O)NCc3cc(-c4nn(C)c(=O)c5ccccc45)ccc3C)c(=O)c3ccccc23)cc1	ERa coact inh 88[fluorescence artefact?], ERb SRC1 inh 64[fluorescence artefact?]
CC1CC(C(F)(F)F)n2nc(C(=O)O)cc2N1 (stereo unspecified)	none
CCCCOC(=O)Cn1c2ccc(OC)cc2c2nc3ccccc3nc21	ERa coact inh 53[fluorescence artefact?], ERa coact pot 227[fluorescence artefact?]
O=c1c(C(c2ccccc2)c2c(O)sc3ccccc3c2=O)c(O)sc2ccccc12	ERa coact inh 81.2[fluorescence artefact?]
CC(C)(N)C(=O)N[C@@H]1C(=O)N2[C@H]1SC(C)(C)[C@H]2C(=O)O	none (no result: ERa coact inh, ERa coact pot, ERb SRC1 inh)
COC(=O)c1ccc(NC(=O)c2sc3nc(-c4ccccc4)cn3c2C)cc1	ERa coact pot 537[fluorescence artefact?]
CCc1nc(N)c(C#N)c(-c2ccncc2)c1C	none
CN=C1SC(CC(=O)Nc2ccc(C(C)=O)cc2)C(=O)N1C (stereo unspecified)	ERa coact inh 79.4, ERb SRC1 inh 70.9
Cc1ccc2[nH]c(=O)c(-c3noc(-c4ccncc4)n3)cc2c1	none
Cc1ccc(CNS(=O)(=O)N(C)C)cc1	none
CCOc1ccccc1N1CCN(Cc2cccc(OC)c2O)CC1	none
CCCCNC(=O)Cn1cnc2sc(C(=O)OCC)c(C)c2c1=O	none
COc1cc(C2SCCCCCCCCCCSC(c3ccc(O)c(OC)c3)SCCCCCCCCCCS2)ccc1O (stereo unspecified)	none (no result: ERa coact inh, ERa coact pot, ERb SRC1 inh)
O=C(O)c1cc(-c2ccco2)nc2ccccc12	ERa coact inh 74, ERb SRC1 inh 82[fluorescence artefact?]
O=C(O)[C@@H]1[C@H](C(=O)NCc2ccncc2)[C@@H]2C=C[C@H]1O2	none (no result: ERa coact inh, ERa coact pot, ERb SRC1 inh)
C[N@@+]1(Cc2ccc(Cl)c(Cl)c2)CCC[C@@H]1c1ccc[n+](Cc2ccc(Cl)c(Cl)c2)c1	none (no result: ERa coact inh, ERa coact pot, ERb SRC1 inh)
O=C1C2=C(Nc3cc([N+](=O)[O-])ccc3N2)O[C@H]1c1ccc([C@H]2OC3=C(Nc4ccc([N+](=O)[O-])cc4N3)C2=O)cc1	none (no result: ERa coact inh, ERa coact pot, ERb SRC1 inh)
NC(=O)/C(=N\OC(=O)c1ccco1)c1nc(-c2ccc(Br)cc2)cs1	ERa coact inh 66[fluorescence artefact?]
COc1ccccc1-c1nnc2sc(-c3cc4ccccc4o3)nn12	none
C/C(N[O-])=C(\C)[N+]([O-])=[Co].C/C(N[O-])=C(\C)[N+]([O-])=[Co].CC(=N\[O-])/C(C)=N/[O-].CC(=N\[O-])/C(C)=N/[O-].[CH3-].[CH3-]	none (no result: ERa coact inh, ERa coact pot, ERb SRC1 inh)
O=C(CCn1nc(-c2ccc(Cl)cc2)ccc1=O)NCCCN1CCCCCC1	ERa coact inh 74[fluorescence artefact?]
O=C(c1cccs1)c1coc2ccc(O)cc12	none
O=c1c2c3c(sc2nc2sc(C4CC4)nn12)CCCC3	ERa coact pot 234
C=CCn1cnc2c(c1=O)c1nc3ccccc3nc1n2/N=C/c1cccc(OC)c1	ERa coact inh 68[fluorescence artefact?]
COc1cc2c(=O)n(Cc3ccccc3)c(=O)n(CC(=O)NCc3ccco3)c2cc1OC	ERa coact pot 349[fluorescence artefact?]
O=C(O)CC[C@@H](C(=O)O)N1C(=O)[C@@H]2[C@@H]3CC[C@@H](C3)[C@@H]2C1=O	none (no result: ERa coact inh, ERa coact pot, ERb SRC1 inh)
COC(=O)c1ccc(Cn2nc(C)c(Br)c2C)cc1	ERb SRC1 inh 66[fluorescence artefact?]
Cc1ccccc1NC(=O)CSc1nnc(-c2ccccc2)n1-c1ccccc1	ERa coact pot 401.7[fluorescence artefact?]
C[C@@]12CC[C@H]3c4ccc(OCC(=O)O)cc4CC[C@@H]3[C@H]1CCC2=O	none (no result: ERa coact inh, ERa coact pot, ERb SRC1 inh)
COc1ccccc1C(=O)Nc1c2c(nn1-c1cccc(C)c1C)CS(=O)(=O)C2	ERa coact pot 410.2[fluorescence artefact?]
O=C(Nc1nc(-c2cc3ccccc3oc2=O)cs1)c1ccc(Br)o1	ERa coact pot 224[fluorescence artefact?]
N=C(N)SCCSC(=N)N	Smad3 inh 68 (no result: ERa coact inh, ERa coact pot, ERb SRC1 inh)
O=C(NCc1ccco1)c1cccn2c(=O)c3cc4ccccc4cc3nc12	ERa coact inh 61.4[fluorescence artefact?]
COCCn1cnc2c(c1=O)c1nc3ccccc3nc1n2/N=C/c1cccc(OC)c1OC	none
Cc1ccccc1Cn1c(CN2CCc3ccccc3C2)nc2c1c(=O)n(C)c(=O)n2C	ERb SRC1 inh 97[fluorescence artefact?]
COc1ccccc1NC(=O)c1cccc(NC(=O)c2ccco2)c1	none
CN(C)c1ccc(C(=O)Nc2nnc(-c3ccc(Cl)cc3)o2)cc1	ERa coact inh 63.9[fluorescence artefact?], ERb SRC1 inh 56.4[fluorescence artefact?]
COc1ccc(CCNC(=O)Cn2nnc(-c3cccc(OC)c3OC)n2)cc1OC	none
COc1ccc(-c2cc(-c3ccc(Br)cc3)nc3ncnn23)cc1OC	none
c1ccc2c(c1)CCN(Cc1nnnn1Cc1ccc3c(c1)OCO3)C2	none
CCN1C(=S)SC(=O)C1=C1C=C(C)N(CCO)C(C)=C1	ERa coact pot 243.9[fluorescence artefact?]
CS[C@@]12C(=O)C[C@@]3(C)[C@@H](CC[C@@]3(O)C(=O)CO)[C@H]1CCC1=CC(=O)CC[C@]12C	none (no result: ERa coact inh, ERa coact pot, ERb SRC1 inh)
CCC(=O)Oc1ccc(C(=O)Nc2ccc3c(c2)C(=O)N(C2CCCCC2)C3=O)cc1	none
